Data on 1 compound can be found in PubChem BioAssay (NCATS).

The target in assay [1] is Lysosomal acid glucosylceramidase (Homo sapiens) (UniProt P04062). The assay can be described thus: Glucocerebrosidase-p2 (AID 348; in the data active = potency below about 10 µM; also: potency is read from the fitted curve at half-maximal effect). The following applies: purified GBA, blue fluorogenic substrate, 40 min. In a few lines: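 Normal human glucocerebrosidase (0.2 nM) with blue fluorogenic substrate (80 uM final) in citrate/phosphate pH 5.9 with 10mM sodium taurocholate, 0.01% tween-20; 40 min RT, NaOH/glycine stop; fluorescence Ex 365/Em 440; AC50 from a titration from 0.6 nM upwards.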

Assay [2] concerns the target Cytochrome P450 1A2 (Homo sapiens) (UniProt P05177). The assay can be described thus: p450-cyp1a2 (AID 410; calls by dose curve; also: potency is read from the fitted curve at half-maximal effect). The following applies: recombinant CYP1A2, luciferin-ME demethylation, luminescence; series mostly up to 57 µM. In a few lines:
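20nM CYP1A2, 100uM Luciferin-ME (=Km), 100mM KPO4; cpd 10 min RT; +NADPH regen, 60 min RT; stop/detect 20 min; luminescence. Normalized to furafylline 57 uM = full inhibition.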

A short description of assay [3]: Stat Signaling Pathway (AID 446; active = well fitted curve in either direction with a large enough effect, not every such curve was filed as active;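 also: ME-180 cervical cancer cells given 40 pM IL-6 alongside compound; SIE-controlled beta-lactamase reporter measured as 460/530 nm FRET emission ratio; % is scaled to controls: 0 for no effect and ±100 for the full control effect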). The following applies: ME-180 (cervical carcinoma) SIE beta-lactamase reporter, IL-6 stimulated, 5 h; at 7.69 µM (top of the series) unless noted. In a few lines: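 Normalization used AC90 stimulation (300 pM IL-6) and AC90 inhibition (125 nM pan-JAK inhibitor at 40 pM IL-6). The underlying signal is SIE-driven beta-lactamase in ME-180 cells after 5 h IL-6 exposure with compound.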

Assay [4] has as its target Glucocorticoid receptor (Homo sapiens) (UniProt P04150). Kind of assay: GR-GFP Redistribution (AID 450;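 active = compounds whose dose series gives a full or clear partial fitted curve of increased nuclear translocation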; also: potency is read from the fitted curve at half-maximal effect). The following applies: U2OS GR-GFP nuclear translocation, laser cytometry, 2 h.
The target is the same in assay [5]. The assay can be described thus: GR-EFC Redistribution (AID 451; calls by dose curve; also: potency is read from the fitted curve at half-maximal effect). The following applies: CHO-K1 GR-EFC translocation, beta-gal luminescence, 2 h. In a few lines: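 Translocation of GR-ED fusion to nuclear EA restores b-gal, read by luminescence after 1 h room-temperature detection. Engineered CHO-K1 biosensor cells, 1,000/well, exposed 2 h at 37 C to titrations up to 46 uM final.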

Assay [6] deals with Mitogen-activated protein kinase 10 (Mus musculus) (UniProt Q61831). Kind of assay: JNK3 AlphaScreen Assay (AID 530; active = well fitted curve in either direction with a large enough effect, not every such curve was filed as active;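 also: kinase came from lysate of stimulated human HepG2 cells; signal reports phosphorylation of biotinylated GST-cJun 1-79 at Ser73 with 10 µM ATP; % is scaled to controls: 0 for no effect and ±100 for the full control effect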). To be noted: JNK3 lysate, c-Jun phosphorylation; series mostly up to 57.1 µM. In a few lines: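 Kinase buffer: 20 mM Tris-HCl pH 7.6, 10 mM MgCl2, 1 mM DTT, 0.1 mM Na3VO4, 0.01% Tween-20; ATP 10 uM. Substrate biotin-GST-cJun(1-79), enzyme from activated HepG2 lysates. Detection by Ser73 phospho-antibody AlphaScreen.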
In general terms: Alpha assays give light when donor and acceptor beads are brought close together.

For assay [7], the target named is Cytochrome P450 2C9 (Homo sapiens) (UniProt P11712). The assay can be described thus: qHTS Assay for Inhibitors and Substrates of Cytochrome P450 2C9 (AID 883). Also: potency is read from the fitted curve at half-maximal effect; nearly all actives have a fitted effect of over 60% in size. The following applies: recombinant CYP2C9, luciferin-H luminescence, 60 min; series mostly up to 57.1 µM. The method in brief:
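Inhibition of CYP2C9 is scored as loss of luminescence, with 57uM sulphaphenazole defining 100% inhibition. Substrate Luciferin-H is used at 100uM, equal to its KM; enzyme at 10nM in 25mM KPO4, 60 min at 37C with NADPH regeneration.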
Background: Quantitative high-throughput screening tests each substance at several concentrations.

Assay [8] deals with Cytochrome P450 3A4 (Homo sapiens) (UniProt P08684). The assay can be described thus: qHTS Assay for Inhibitors and Substrates of Cytochrome P450 3A4 (AID 884). Also: potency is read from the fitted curve at half-maximal effect; nearly all actives have a fitted effect of over 50% in size. To be noted: recombinant CYP3A4, Luciferin-PPXE luminescence; series mostly up to 57.1 µM. In a few lines:
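Luminescent readout of luciferin produced by CYP3A4 (20 nM) dealkylation of Luciferin-PPXE, 25 uM (its KM). NADPH-driven reaction ran 60 min at RT after 10 min compound preincubation; data scaled to 57 uM ketoconazole as 100% inhibition.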

Assay [9] has the same target. Kind of assay: qHTS Assay for Activators of Cytochrome P450 3A4 (AID 885). Also: nearly all actives have a fitted effect of over 65% in size. To be noted: recombinant CYP3A4, Luciferin-PPXE luminescence, 60 min; series mostly up to 57.1 µM. In a few lines:
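Human CYP3A4 dealkylates Luciferin-PPXE to luciferin, which luciferase detection converts to light. Substrate was at its KM (25uM), buffer 200mM KPO4, reaction 60 min at RT.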

The target in assay [10] is Cytochrome P450 2D6 (Homo sapiens) (UniProt P10635). The assay can be described thus: qHTS Assay for Inhibitors and Substrates of Cytochrome P450 2D6 (AID 891). Also: potency is read from the fitted curve at half-maximal effect; nearly all actives have a fitted effect of over 60% in size. To be noted: recombinant CYP2D6, luciferin-ME EGE luminescence; series mostly up to 57.1 µM. In a few lines:
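Luminescent read-out of luciferin formed by 5 nM human CYP2D6 demethylating 30 uM Luciferin-ME EGE (Km level) over 60 min at room temperature after NADPH regeneration addition. Data normalized to full inhibition by 1.43 uM quinidine.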

Assay [11] concerns the target Cytochrome P450 2C19 (Homo sapiens) (UniProt P33261). The assay can be described thus: qHTS Assay for Inhibitors and Substrates of Cytochrome P450 2C19 (AID 899). Also: potency is read from the fitted curve at half-maximal effect; nearly all actives have a fitted effect of over 60% in size. The following applies: recombinant CYP2C19, luciferin-H EGE luminescence; series mostly up to 57.1 µM. In a few lines:
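5nM enzyme + 10uM Luciferin-H EGE (=KM), 50mM KPO4; cpd pin-transferred, 10 min 37C; NADPH regen, 60 min 37C; stopped w/ luciferin detection reagent, 20 min; luminescence. Normalized to 57uM ketoconazole (AC100).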

A short description of assay [12]: Confirmation and Secondary Assay for Modulators of Hemoglobin Beta Chain Splicing at IVS2 654 locus (AID 910).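 Also: HeLa cells stably carrying EGFP split by mutant beta-globin IVS2-654 intron; per-well total GFP intensity by laser scanning cytometry after 2-day treatment; % of control where 0% means no effect.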 To be noted: HeLa EGFP-654 splicing reporter, GFP fluorescence, 48 h; series mostly up to 38.3 µM. The method in brief: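 Readout: per-well total peak green fluorescence (488 nm ex, 500–520 nm em) from objects 5–250 µm, reflecting correct splicing of an EGFP-654 reporter. Compounds were applied for 2 days at 37 °C to overnight-plated HeLa EGFP-654 cells; controls were DMSO and 500 nM IVS2-654 PNA.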

Assay [13] can be described thus: Confirmation and Secondary Assay for Modulators of Hemoglobin Beta Chain Splicing at IVS2 705 locus (AID 930).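 Also: HeLa cells stably expressing the EGFP-705 splicing reporter; GFP fluorescence per well restored by corrected splicing of the IVS2-705 intron in EGFP; % of control where 0% means no effect.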 To be noted: HeLa EGFP-705 splicing reporter, GFP fluorescence, 48 h; series mostly up to 38.3 µM. The method in brief: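 Per-well GFP, captured at 1 x 8 µm resolution with 488 nm excitation, served as the read-out for HeLa EGFP-705 cells incubated 2 days with test compound versus DMSO.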

The nature of assay [14]: qHTS Assay for Lipid Storage Modulators (AID 1519; calls by dose curve). To be noted: Drosophila S3 cells, BODIPY lipid droplet/cell ratio, laser cytometry, cells loaded with oleic acid. The method in brief: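 Cells seeded at 5,000 per well were treated with compounds over a concentration series and loaded with oleic acid (400 uM, as added). Lipid droplet fluorescence (488 nm excitation, 500-530 nm channel) was read by laser-scanning cytometry and normalized to 20 uM Triacsin C.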

The target of assay [15] is Calcium and integrin-binding protein 1 (Homo sapiens) (UniProt Q99828). The assay can be described thus: Primary qHTS for Identification of Calcium Integrin Binding Protein 1 (CIB1) Competitor (AID 1508620).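 Also: GST tagged CIB1 binding a fluorescein labelled alphaIIb integrin peptide tracer; top concentration of the series differs between compounds; % is scaled to controls: 0 for no effect and ±100 for the full control effect.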 The following applies: CIB1-GST / FITC-alphaIIb peptide fluorescence polarization; series mostly up to 114 µM. The method in brief:
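CIB1-GST (1 uM final) and compound incubated 15 min at room temperature before adding FITC-alphaIIb peptide tracer (100 nM final). Competition for binding read by fluorescence polarization (ex 480, em 540) after another 15 min at room temperature.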

The nature of assay [16]: Primary qHTS for small molecule stabilizers of the endoplasmic reticulum resident proteome: Secreted ER Calcium Modulated Protein (SERCaMP) assay (AID 1508630). Also: % is scaled to controls: 0 for no effect and ±100 for the full control effect. To be noted: SH-SY5Y GLuc-SERCaMP (Gaussia luciferase released on ER calcium loss) secretion, thapsigargin, luminescence; series mostly up to 38.4 µM. In a few lines: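 The SH-SY5Y reporter protocol was run at 3 concentrations up to 38.3 uM (primary) or 11 concentrations (follow-up): 16 h compound, 100 nM thapsigargin for 4 h, then extracellular luciferase luminescence.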

Results filed as inconclusive are left out. Active and inactive are the calls of the source. Unless noted, calls follow the shape of the dose curve; as a rule, active = well fitted curve in the direction sought with a large enough effect; inconclusive = small, poorly fitted or top-dose-only effect, or another doubt; inactive = no such curve, though single readings can be large; an effect the other way counts as inactive or inconclusive.

Glucocorticoid receptor (Homo sapiens), sequence (P04150 whole entry, looked up, the tested form may be a part): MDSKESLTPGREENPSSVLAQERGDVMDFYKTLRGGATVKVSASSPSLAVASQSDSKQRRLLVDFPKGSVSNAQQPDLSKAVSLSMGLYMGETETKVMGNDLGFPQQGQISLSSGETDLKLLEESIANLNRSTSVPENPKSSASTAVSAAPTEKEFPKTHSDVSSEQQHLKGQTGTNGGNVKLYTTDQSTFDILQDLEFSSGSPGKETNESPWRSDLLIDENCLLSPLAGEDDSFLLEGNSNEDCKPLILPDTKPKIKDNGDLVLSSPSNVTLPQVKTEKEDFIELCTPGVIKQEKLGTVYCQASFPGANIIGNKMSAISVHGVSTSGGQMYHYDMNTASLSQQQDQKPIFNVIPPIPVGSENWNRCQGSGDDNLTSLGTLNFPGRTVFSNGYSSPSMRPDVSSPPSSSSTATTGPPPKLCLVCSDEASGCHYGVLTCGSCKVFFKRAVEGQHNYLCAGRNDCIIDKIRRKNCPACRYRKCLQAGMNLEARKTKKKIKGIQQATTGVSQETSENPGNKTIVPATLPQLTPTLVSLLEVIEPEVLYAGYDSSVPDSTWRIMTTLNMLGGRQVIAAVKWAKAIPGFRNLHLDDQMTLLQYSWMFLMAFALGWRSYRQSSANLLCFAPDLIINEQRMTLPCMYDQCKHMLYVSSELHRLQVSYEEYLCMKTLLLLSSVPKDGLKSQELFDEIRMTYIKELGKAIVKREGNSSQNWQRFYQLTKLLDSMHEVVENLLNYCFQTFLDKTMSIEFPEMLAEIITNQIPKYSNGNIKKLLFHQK
Cytochrome P450 3A4 (Homo sapiens), sequence (P08684 whole entry, looked up): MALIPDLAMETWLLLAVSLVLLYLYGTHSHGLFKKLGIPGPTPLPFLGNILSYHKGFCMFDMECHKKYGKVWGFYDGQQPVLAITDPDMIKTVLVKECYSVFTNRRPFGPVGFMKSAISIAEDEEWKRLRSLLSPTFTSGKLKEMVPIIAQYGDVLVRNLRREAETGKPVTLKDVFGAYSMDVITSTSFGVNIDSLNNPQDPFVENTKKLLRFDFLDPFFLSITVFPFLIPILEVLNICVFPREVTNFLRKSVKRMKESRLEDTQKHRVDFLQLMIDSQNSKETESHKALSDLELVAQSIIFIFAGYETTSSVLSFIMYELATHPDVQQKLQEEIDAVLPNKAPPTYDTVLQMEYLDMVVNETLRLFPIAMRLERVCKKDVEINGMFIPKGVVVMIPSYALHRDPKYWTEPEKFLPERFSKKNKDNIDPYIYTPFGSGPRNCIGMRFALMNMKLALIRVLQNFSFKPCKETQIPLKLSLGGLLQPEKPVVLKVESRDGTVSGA
Cytochrome P450 1A2 (Homo sapiens), sequence (P05177 whole entry, looked up): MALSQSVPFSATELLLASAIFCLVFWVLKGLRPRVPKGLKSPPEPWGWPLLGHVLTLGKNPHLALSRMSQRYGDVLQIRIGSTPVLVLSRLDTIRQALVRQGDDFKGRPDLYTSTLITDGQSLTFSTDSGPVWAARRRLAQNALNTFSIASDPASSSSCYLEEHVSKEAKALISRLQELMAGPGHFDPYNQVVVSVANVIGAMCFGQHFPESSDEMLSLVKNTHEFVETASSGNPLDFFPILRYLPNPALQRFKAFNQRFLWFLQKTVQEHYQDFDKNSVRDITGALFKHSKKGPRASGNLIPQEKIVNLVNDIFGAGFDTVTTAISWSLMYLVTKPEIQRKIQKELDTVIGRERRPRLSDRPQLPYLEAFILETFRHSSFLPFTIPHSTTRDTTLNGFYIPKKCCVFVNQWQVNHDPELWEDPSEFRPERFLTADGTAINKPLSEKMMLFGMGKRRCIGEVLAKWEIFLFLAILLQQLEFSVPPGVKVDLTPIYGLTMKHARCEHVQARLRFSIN
Cytochrome P450 2C9 (Homo sapiens), sequence (P11712 whole entry, looked up): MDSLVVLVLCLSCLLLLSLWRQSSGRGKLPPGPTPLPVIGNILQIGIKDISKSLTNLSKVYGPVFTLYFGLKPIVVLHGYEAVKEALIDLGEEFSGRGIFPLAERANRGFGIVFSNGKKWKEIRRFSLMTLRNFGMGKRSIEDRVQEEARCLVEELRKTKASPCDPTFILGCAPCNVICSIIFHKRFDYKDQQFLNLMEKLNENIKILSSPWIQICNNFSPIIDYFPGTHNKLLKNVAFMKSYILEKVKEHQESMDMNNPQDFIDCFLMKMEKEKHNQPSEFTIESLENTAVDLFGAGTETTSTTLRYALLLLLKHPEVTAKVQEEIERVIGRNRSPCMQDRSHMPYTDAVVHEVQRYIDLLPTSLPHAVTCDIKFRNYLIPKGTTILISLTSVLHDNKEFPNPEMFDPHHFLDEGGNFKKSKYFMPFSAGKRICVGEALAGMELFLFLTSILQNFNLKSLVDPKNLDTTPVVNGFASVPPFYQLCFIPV
Lysosomal acid glucosylceramidase (Homo sapiens), sequence (P04062 whole entry, looked up): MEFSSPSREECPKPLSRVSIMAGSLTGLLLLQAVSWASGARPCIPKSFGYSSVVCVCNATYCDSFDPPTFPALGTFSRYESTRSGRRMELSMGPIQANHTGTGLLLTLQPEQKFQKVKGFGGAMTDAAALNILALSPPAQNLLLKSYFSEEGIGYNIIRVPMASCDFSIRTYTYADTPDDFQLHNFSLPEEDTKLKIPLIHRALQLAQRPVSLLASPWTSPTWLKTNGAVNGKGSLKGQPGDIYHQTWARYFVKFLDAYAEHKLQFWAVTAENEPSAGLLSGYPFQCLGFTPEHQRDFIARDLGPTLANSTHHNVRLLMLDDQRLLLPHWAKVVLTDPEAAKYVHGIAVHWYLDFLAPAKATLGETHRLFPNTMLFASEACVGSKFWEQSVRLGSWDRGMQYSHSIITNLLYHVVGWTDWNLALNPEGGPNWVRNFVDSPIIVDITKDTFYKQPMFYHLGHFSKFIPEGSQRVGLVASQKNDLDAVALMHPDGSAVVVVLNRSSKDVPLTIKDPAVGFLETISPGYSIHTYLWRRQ
Calcium and integrin-binding protein 1 (Homo sapiens), sequence (Q99828 whole entry, looked up): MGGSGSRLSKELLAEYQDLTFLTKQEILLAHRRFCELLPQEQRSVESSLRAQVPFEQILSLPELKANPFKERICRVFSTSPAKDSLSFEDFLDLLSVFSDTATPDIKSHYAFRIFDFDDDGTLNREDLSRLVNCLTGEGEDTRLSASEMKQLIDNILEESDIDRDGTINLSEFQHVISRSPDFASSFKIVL
Cytochrome P450 2D6 (Homo sapiens), sequence (P10635 whole entry, looked up): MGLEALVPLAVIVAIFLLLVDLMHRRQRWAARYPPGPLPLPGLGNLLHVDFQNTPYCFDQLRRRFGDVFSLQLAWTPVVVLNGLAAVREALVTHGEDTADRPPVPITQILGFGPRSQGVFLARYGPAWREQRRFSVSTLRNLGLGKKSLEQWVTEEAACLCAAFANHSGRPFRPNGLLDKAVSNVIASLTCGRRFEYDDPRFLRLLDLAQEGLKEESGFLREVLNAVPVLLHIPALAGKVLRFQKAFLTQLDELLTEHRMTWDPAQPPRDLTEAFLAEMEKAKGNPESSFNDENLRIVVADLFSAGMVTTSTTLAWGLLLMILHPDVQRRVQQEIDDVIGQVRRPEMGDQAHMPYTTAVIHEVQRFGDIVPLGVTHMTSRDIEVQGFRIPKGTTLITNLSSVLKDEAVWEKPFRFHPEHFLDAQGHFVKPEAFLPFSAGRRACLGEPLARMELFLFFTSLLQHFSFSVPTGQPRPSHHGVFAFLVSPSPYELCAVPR
Cytochrome P450 2C19 (Homo sapiens), sequence (P33261 whole entry, looked up): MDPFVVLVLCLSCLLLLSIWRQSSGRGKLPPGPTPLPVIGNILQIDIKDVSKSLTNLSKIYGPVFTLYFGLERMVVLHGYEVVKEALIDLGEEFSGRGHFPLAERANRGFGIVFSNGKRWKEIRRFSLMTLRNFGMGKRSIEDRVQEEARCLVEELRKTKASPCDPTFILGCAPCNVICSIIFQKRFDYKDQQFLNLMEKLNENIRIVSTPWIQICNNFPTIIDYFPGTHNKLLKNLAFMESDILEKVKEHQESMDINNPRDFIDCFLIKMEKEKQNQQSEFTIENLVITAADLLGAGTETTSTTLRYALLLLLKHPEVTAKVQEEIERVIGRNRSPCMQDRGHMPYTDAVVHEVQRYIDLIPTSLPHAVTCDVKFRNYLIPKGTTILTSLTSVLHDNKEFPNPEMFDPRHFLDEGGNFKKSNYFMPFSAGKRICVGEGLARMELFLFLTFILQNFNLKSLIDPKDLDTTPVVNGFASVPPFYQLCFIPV

`Cc1cccc(CNc2ncnc3ccc(-c4ccc5c(c4)OCO5)cc23)c1`: the Potency in assay [1] is > 11.4 µM (inactive); in assay [2], 501 nM (active); in [4] it was > 46 µM (inactive); in [5] it was > 46 µM (inactive); in [7] it was 316 nM (active); in [8], 2 µM (active). For the same compound, the values for the Potency in assay [10] and in [11] were 501 nM (active) and 5.01 µM (active), respectively. The activity, negative = inhibition in assay [3] is -13.6% (inactive). For the same compound, the compound was called inactive in [6], in assay [12] and in [13]. For the same compound, the Potency entry in assay [9], in [15] and in assay [16] was “inactive” throughout. Besides, the activity change, negative = inhibition in [14] (at 57.5 µM (top of the series)) was 5.85% (inactive). Besides, the max response in [14] (measured here: cell count channel max response) is -5.17%; in assay [14] (measured here: lipid channel max response) it was -0.18%.
